Assay outcomes as filed in PubChem BioAssay.
An excerpt weighted towards active compounds, which were near 2.4% of everything screened.
GLP1R inv ag – inverse agonists of human GLP-1 receptor. P43220. HEK293 GLP-1R CRE-luciferase, luminescence, 24 h; GLP-1R form is constitutively active. Potency, µM (highest dose often 38.3 µM), for the others: at the highest dose activity change, negative = inhibition, hits mostly inhibitors. hit rate 1.6% among 410,000. AID 624417; note: potency is the fitted concentration of half-maximal effect; % is set by controls: 0 for no effect and ±100 for the full control effect; nearly all actives have a fitted effect of over 55% in size
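Assay principle: reduced luminescence from a cAMP-responsive reporter in HEK293 cells co-expressing a constitutively active GLP-1R. Conditions: 24 hr compound incubation, 37 deg C, 5% CO2.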
GLP1R cytotox – cytotoxic in the GLP-1 receptor inverse agonist counter-screen | hit rate 0.13% among 410,000 | HEK293 cAMP-luciferase reporter cells, luminescence, 24 h | Potency, µM (series often up to 38.3 µM), without a hit: at the highest dose activity change, negative = inhibition, actives largely listed as inhibitors;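 note: loss of luciferase light is scored as toxicity; potency is the fitted concentration of half-maximal effect; % is set by controls: 0 for no effect and ±100 for the full control effect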
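To flag toxic compounds, the library was rerun on cells for 24 hr at 37 deg C and 5% CO2. Viability-linked luminescence was captured 12 min after adding luciferase detection reagent.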
TRHR agonist – activates the human TRH receptor; activation, % at 2 µM; TRHR cells, calcium flux fluo-8, FDSS agonist mode; AID 493084; P34981; hit rate 0.18% among 360,000; in the data active = activation above about 30%; note: 0% is about no effect
Target sequence (P34981 whole entry, looked up): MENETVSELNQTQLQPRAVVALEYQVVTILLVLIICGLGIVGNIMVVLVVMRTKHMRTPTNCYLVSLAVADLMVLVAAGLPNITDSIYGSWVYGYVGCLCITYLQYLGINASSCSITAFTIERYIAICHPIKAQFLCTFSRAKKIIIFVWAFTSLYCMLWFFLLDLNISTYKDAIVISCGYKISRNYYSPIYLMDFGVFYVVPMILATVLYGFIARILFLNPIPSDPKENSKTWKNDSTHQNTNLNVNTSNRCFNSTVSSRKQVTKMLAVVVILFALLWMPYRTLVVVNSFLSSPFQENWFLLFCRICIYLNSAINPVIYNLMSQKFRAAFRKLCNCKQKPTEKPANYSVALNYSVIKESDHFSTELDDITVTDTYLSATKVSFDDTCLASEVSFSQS
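In this calcium-flux screen, cells bearing human TRHR are dye-loaded with fluo-8, baselined for 10 cycles, then exposed to library compounds; positive kinetic calcium responses during the agonist phase mark hits, with TRH as control.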
GLP-1R agonist – agonists of human GLP-1 receptor; P43220; HEK293 GLP-1R CRE-luciferase, luminescence, 4-6 h; cells express a hypersensitive GLP-1R form; Potency, µM (titrated, usually from 45.6 µM), for the others: at the top dose activation, usual class: activators; hit rate 0.007% among 380,000; AID 624172; note: potency is the fitted concentration of half-maximal effect; % of control where 0% means no effect
TRHR enhancer – allosterically enhances the human TRH receptor; AID 493056; P34981; hit rate 0.66% among 360,000; TRHR cells, fluo-8 calcium fluorescence, EC20 TRH enhancement; enhancement, % at 2 µM; in the data active = enhancement above about 30%; note: 0% is about no effect
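Enhancer read-out: after compound pinning and an initial kinetic agonist-mode read, an EC20 of TRH (10 nM final) was injected and fluo-8 calcium signal (Ex 480/Em 530) followed at 1 s/cycle for 100 cycles in TRHR-expressing cells.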
PTHR1 ag – agonists of human PTHR1 parathyroid hormone receptor; Q03431; HEK293 GP2 PTHR1 cells, GloSensor cAMP luminescence, 1 h; Potency, µM (highest dose often 115 µM), inactives show at the top dose activation, most hits filed as activators; hit rate 0.075% among 410,000; AID 743266; note: potency is the fitted concentration of half-maximal effect; nearly all actives have a fitted effect of over 55% in size
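HEK-293-derived GP2 cells expressing PTHR1 and a GloSensor cAMP reporter, 3,000/well, plated overnight, given luciferin plus IBMX (each 0.5 mM as added) for 1 h at 37 °C, then compound for 1 h at 37 °C. Luminescence was read after 15 min at room temperature.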
An asterisk follows results filed as active; i = inactive; ? = inconclusive; · = no result shown; [ ] = another dose, or the depositor's remark. Unless noted, calls come from the whole dose curve; as a rule, active = well fitted curve in the direction sought with a large enough effect; inconclusive = small, poorly fitted or top-dose-only effect, or another doubt; inactive = no such curve, though single readings can be large; an effect the other way counts as inactive or inconclusive.

SMILES | GLP1R inv ag | GLP1R cytotox | TRHR agonist | GLP-1R agonist | TRHR enhancer | PTHR1 ag
CCOc1cccc(-c2nnc3sc(-c4cccs4)nn23)c1 | 0.0% | 4.1% | -0.3 | 0.2% | 8.3 | -18.4%[57.5 µM]
COc1cc(OC)c(OC)cc1/C=C/c1nc2cc3ccccc3cc2c(=O)n1-c1ccc(Cl)cc1 | ? | -1.1% | 8.3 | · | -2.6 | -5.6%
N#C/C(=C\c1ccc(N2CCOCC2)o1)C(=O)Nc1ccc(O)cc1 | 50.1% | -15.1% | 17.2 | 29.6% | 1.7 | -9.3%
CCCCn1c(N)c(N(CCC(C)C)C(=O)c2ccc3ccccc3c2)c(=O)[nH]c1=O | 0.2% | -7.7% | 0.3 | -2.1% | -1.5 | i
COc1cccc(/C=C(\CC(=O)O)c2nc3ccccc3s2)c1 | -1.9% | -8.7% | 0.4 | 15.3% | 34.3* | i
CCN1CCN(c2ccc(N3CCN(S(=O)(=O)c4ccc(C)c([N+](=O)[O-])c4)CC3)nn2)CC1 | 1.58µM* | -7.4% | -0.1 | -2.0% | 0.7 | -24.6%
O=C(O)c1ccc(N/N=C/c2cccc(F)c2)cc1 | -25.7% | -0.4%[1.53 µM] | 0.0 | -10.3% | 2.6 | -0.9%
Cc1c(C(=O)N2CCN(C(c3ccccc3)c3ccccc3)CC2)oc2ccccc12 | 4.47µM* | 19.0% | 0.6 | -6.7% | -0.6 | -15.5%
Cc1nn2c(NC(C)C)c3c(nc2c1-c1ccccc1)CCC3 | 10µM* | -7.8% | -0.2 | 22.8% | -3.3 | -61.1%
C=CCN(c1ccccc1)S(=O)(=O)c1ccc2c(c1)NC(=O)C(C)S2 (configuration not stated) | 7.08µM* | 0.2% | -0.5 | 1.0% | -10.8 | -11.8%
COc1ccc(Nc2nnc(SCc3cn4c(C)cccc4n3)s2)cc1 | 2.2% | ? | -0.9 | 2.8% | 5.7 | -1.1%
S=C(N/N=C/c1ccccc1Cl)Nc1ccccc1 | ? | 3.98µM* | -0.3 | 11.7% | -3.8 | i
O=C(Nc1ccc(C(=O)N2CCCCC2)cc1)C1CCCCC1 | -0.5% | 2.1% | -0.1 | -5.1% | -0.1 | i
Cc1ccc(Cn2ccc(=O)c(OCc3c(Cl)cccc3Cl)c2C)cc1 | ? | -11.8% | 0.3 | 2.4% | 39.2* | -10.9%[57.5 µM]
Cc1ccccc1S(=O)(=O)N1[C@@H](c2ccc(Br)cc2)C(C(=O)O)=CC[C@H]1c1ccc(Cl)cc1 | ? | -10.2% | · | -5.1% | · | -9.4%
Cc1ccc(NC(=O)CN(C)C(=O)Cc2ccc(Cl)c(Cl)c2)cc1 | 7.94µM* | -1.7% | 0.6 | 14.3% | 2.0 | i
Cc1ccccc1NS(=O)(=O)c1ccc(NC(=O)c2nc3ncccn3n2)cc1 | -22.8% | -6.0% | 0.4 | -0.4% | 1.4 | -23.6%[57.5 µM]
CSCCC(NC(=O)c1ccccc1)C(=O)N1CCN(C(=O)c2ccccc2)CC1 (configuration not stated) | 10.6% | 0.1% | · | -2.2% | · | i
CC1CCN(c2nnc(NC(=O)Cn3c(=O)oc4ccccc43)s2)CC1 | 5.7% | 3.3% | 0.8 | -9.4% | 12.2 | -3.2%
COC(=O)N/N=C/c1cn(Cc2ccc(F)cc2)c2ccccc12 | 7.94µM* | -4.7% | -0.6 | 12.6% | -1.9 | i
CCN(C(=O)CSc1nc2ccccc2nc1Cc1ccc(F)cc1)c1cccc(C)c1 | 14.3% | -0.1% | 1.1 | · | -0.8 | -4.3%
O=C(O)C1=C[C@H](c2csc3ccccc23)C[C@H](OCc2ccc(CO)cc2)O1 | 9.4% | 13.6% | -0.1 | -2.4% | -2.5 | 14.6%
Cc1c(Cc2ccc3c(c2)OCO3)sc(NC(=O)c2ccccc2)c1C(N)=O | -25.7% | -23.2% | 0.4 | 3.9% | -4.5 | -3.7%
CO[C@@H]1CN(C)C(=O)c2ccc(NC(=O)C3CCC3)cc2OC[C@H](C)N(CC2CCCCC2)C[C@H]1C | ? | -12.7% | · | · | · | i
CCN(CC)c1ccc(/C=N/N(c2ccccc2)c2ccccc2)c(O)c1 | 6.31µM* | 22.2% | 0.5 | -1.6% | 2.1 | -35.9%
SMILES | GLP1R inv ag | GLP1R cytotox | TRHR agonist | GLP-1R agonist | TRHR enhancer | PTHR1 ag
CC(C)N(C)Cc1cn(C)nc1-c1ccc(Oc2ccccc2)cc1 | ? | -2.8% | 0.2 | 10.5% | 35.6* | -20.3%
COCCNC(=S)N/N=C(\C)c1ccc(O)cc1 | -21.1% | ? | -0.8 | 5.4% | -4.8 | i
Cc1ccccc1OCC(O)CN1CCC(C)CC1 (configuration not stated) | -33.2% | -2.3% | 0.3 | -7.8% | 6.4 | i
COc1ccc(C(C)C)cc1S(=O)(=O)N1CCN(c2ccccc2)CC1 | 8.91µM* | 0.2% | 0.9 | -2.2% | 9.4 | -72.8%
CCC1(c2ccccc2)NC(=O)N(CC(=O)Nc2ccc(N3CCOCC3)cc2)C1=O (configuration not stated) | 22.7% | -1.3% | · | -5.0% | · | 18.2%
CC(C)(C)c1ccc(C(=O)N/N=C2\C3CN4CCN(C3)CC2(c2ccccc2)C4)cc1 | 3.4% | 14.8% | 0.4 | -21.0% | -0.4 | -21.6%
CCOC(=O)c1cc(-c2ccccc2)n(-c2cccc(C(=O)Nc3cccc(F)c3)c2)c1C | ? | -19.4% | 0.8 | · | -1.4 | -12.6%
Cc1cc(N2CCN(C)CC2)nc2ccc(NC(=S)N3CCCCC3)cc12 | 10µM* | -22.2% | -0.4 | 19.0% | 17.2 | i
COc1cccc(N2C(=O)C(CC(=O)Nc3ccc(F)cc3)N(CCC3=CCCCC3)C2=O)c1 (configuration not stated) | 10µM* | ? | 1.2 | · | -11.0 | i
Cc1ccc(C2NC(=O)c3ccccc3N2)s1 (configuration not stated) | -12.1% | ? | 0.7 | 2.0% | 34.7* | -7.8%
O=C(c1ccccc1)c1ccc(N2CCN(C(=O)c3cccc(F)c3F)CC2)c(F)c1 | 10µM* | 0.1% | 1.0 | 1.8% | -7.9 | -41.7%
CCOc1ccc(NC(=O)NC(C)c2c(-n3cccc3)sc3c2CCN(CC)C3)cc1 (configuration not stated) | 10.4% | -6.1% | 9.8 | · | 31.3* | i
Cc1ccc(NC(=O)CCC(=O)N2CCSc3ccccc32)cc1Cl | -28.4% | 0.6% | 0.4 | · | 9.0 | -1.6%
CCN(CC(=O)NC1CCS(=O)(=O)C1)S(=O)(=O)c1ccc(Cl)cc1C(F)(F)F (configuration not stated) | -13.0% | 14.9% | -0.2 | -11.7% | 3.5 | i
Cc1ccc(S(=O)(=O)N2[C@@H](c3ccc(Br)cc3)C(C(=O)O)=CC[C@H]2c2ccc(Cl)cc2)cc1 | 11.2µM* | -20.2% | · | -11.0% | · | -32.8%
COc1ccc(OCCC(=O)OCC(=O)Nc2cccc(S(=O)(=O)N3CCOCC3)c2)cc1 | -8.4% | 18.2% | -0.1 | 2.3% | -0.1 | i
CC(=O)c1ccc(NC(=S)NC(NC(=O)c2ccco2)C(Cl)(Cl)Cl)cc1 (configuration not stated) | 5.01µM* | -7.0% | 2.5 | -17.1% | 17.5 | -10.7%
Cc1ccc([C@@H]2CC=C(C(=O)O)[C@H](c3ccc(Cl)cc3)N2S(=O)(=O)c2ccc(C)cc2)cc1 | ? | -12.6% | -0.8 | -5.5% | -2.9 | -86.0%
Cc1oc(-c2ccccc2)nc1C(=O)OCC(=O)NC(C)c1ccccc1 (configuration not stated) | -8.7% | -26.4% | -1.1 | -4.5% | 8.2 | -25.9%
